One test has as its system T1, YANK3.
T1 construct: gene STK32C
As to conditions: concentration: 1 μM, replicates: in singlicate, n = 1.

The subject of the next test is T2, YES.
T2 construct: gene YES1
The settings on record: concentration: 1 μM, replicates: in singlicate, n = 1.

In another test the test system is T3, YSK1.
T3 construct: gene STK25
The settings on record: concentration: 1 μM, replicates: in singlicate, n = 1.

A further test relates to T4, YSK4.
T4 construct: gene MAP3K19
As to conditions: concentration: 1 μM, replicates: in singlicate, n = 1.

In a further test the test system is ZAK. As to conditions: concentration: 1 μM, replicates: in singlicate, n = 1.
In another test the test system is ZAP70. As to conditions: concentration: 1 μM, replicates: in singlicate, n = 1.
For a further test, the system named is T5, p38-alpha.
T5 construct: gene MAPK14
The settings on record: concentration: 1 μM, replicates: in singlicate; n = 1.

The test system of a further test is T6, p38-beta.
T6 construct: gene MAPK11
As to conditions: concentration: 1 μM, replicates: in singlicate; n = 1.

The next test relates to p38-delta. The settings on record: concentration: 1 μM, replicates: in singlicate, n = 1.
A further test concerns T7, p38-gamma.
T7 construct: gene MAPK12
The settings on record: concentration: 1 μM, replicates: in singlicate, n = 1.

“And” between values parts separate entries of the source, which are not always exact repeats. Equal values may be shown once. Read-outs that look alike come from different tables or passages of the source.
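Also: KINOMEscan kinase panel screen.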

Consider `Nc1nc(-c2ccc3c(N)n[nH]c3c2)cc(N2CCCC2)n1` [GSK2227430], for which the “%Inh” value was 0% with YANK3; 0% in the test with YES; 9% in the test on YSK1; 36% in the test with YSK4; 0% in the test on ZAK; 0% in the test with ZAP70. In addition, the “%Inh” value is 0% in the test with p38-alpha, 0% in the test with p38-beta, 25% in the test on p38-delta and 0% with p38-gamma.
With `COc1cc2c(cc1OC[C@@H](O)CO)ncc1c3ccc(C#N)cc3[nH]c21`, the “%Inh” value in the test with YANK3 came out at 0%; in the test with YES, 0%; in the test with YSK1, 0%; in the test with YSK4 it was 90%; in the test on ZAK, 1%; with ZAP70 it was 0%. The “%Inh” value in the test with p38-alpha is reported as 5%; in the test on p38-beta, 15%; in the test with p38-delta it was 0%; in the test with p38-gamma, 18%.
`Cc1c(Cn2c(C)nn3c(=O)cc(N4CCOC(C)C4)nc23)cccc1C(F)(F)F` (stereo not drawn) [GSK2344444]: the “%Inh” value is 13% with YANK3; 3% in the test on YES; 0% in the test on YSK1; 9% with YSK4; 0% with ZAK; 0% in the test with ZAP70. Besides, the “%Inh” value is on record as 0% in the test on p38-alpha, 0% with p38-beta, 17% in the test on p38-delta and 0% with p38-gamma.
Turning to `COCCNC(=O)c1ccc(-c2cc(C(=O)NC3CC3)cc(F)c2C)cc1` [GW868318], the “%Inh” value with YANK3 was 22%; with YES, 4%; with YSK1, 0%; in the test with YSK4 it was 33%; with ZAK, 23%; in the test with ZAP70, 0%. For the same molecule, the “%Inh” value with p38-alpha is 100%; in the test with p38-beta it was 94%; in the test on p38-delta, 0%; with p38-gamma it was 29%.
As to `NS(=O)(=O)c1cccc(-c2ccc3ncc(N4CCOCC4)nc3c2)c1` [GSK1535721], the “%Inh” value in the test with YANK3 stood at 1%; in the test on YES, 7%; in the test with YSK1 it was 15%; in the test with YSK4, 89%; in the test with ZAK, 3%; in the test on ZAP70 it was 0%. Further, the “%Inh” value in the test on p38-alpha is 9%; with p38-beta it was 0%; in the test on p38-delta, 21%; with p38-gamma it was 0%.
For `Nc1nccc(-c2c(-c3ccc(F)cc3)ncn2C2CCN(CC(F)(F)F)CC2)n1` [SB-236560], the “%Inh” value came to 0% in the test with YANK3; 8% in the test with YES; 0% in the test with YSK1; 0% with YSK4; 0% with ZAK; 49% in the test on ZAP70. For the same molecule, the “%Inh” value came out at 96.6% with p38-alpha, 11% with p38-beta, 8% in the test with p38-delta and 0% in the test with p38-gamma.
For the molecule `CCCCCc1nc2c(N)ncnc2n1CCCCC` [SKF-97255], the “%Inh” value in the test on YANK3 is listed as 0%; in the test with YES it was 0%; in the test with YSK1, 12%; with YSK4, 14%; in the test on ZAK it was 13%; with ZAP70, 13%. The “%Inh” value in the test on p38-alpha was 0%; in the test on p38-beta, 19%; in the test with p38-delta it was 0%; in the test with p38-gamma, 50%.
For `COc1ccc(COc2cc(-n3cnc4ccccc43)sc2C(N)=O)cc1` [GSK1024304], the “%Inh” value in the test with YANK3 is given as 0%; in the test on YES, 0%; in the test with YSK1, 0%; with YSK4, 15%; in the test on ZAK, 14%; in the test on ZAP70, 0%. Besides, the “%Inh” value in the test on p38-alpha turned out to be 35%; in the test on p38-beta, 0%; in the test on p38-delta it was 36%; in the test on p38-gamma, 0%.
As to `CC(C)(C)n1cnc2c(N)ncnc21` [SKF-97359], the “%Inh” value in the test on YANK3 stood at 0%; with YES, 27%; in the test on YSK1, 0%; with YSK4, 0%; with ZAK it was 0%; in the test with ZAP70, 21%. The “%Inh” value is reported as 0% with p38-alpha, 0% in the test with p38-beta, 0% in the test on p38-delta and 2% in the test on p38-gamma.
As for `COc1ccc(CNC(=O)NC2CCN(c3ccnc(Nc4ccc(OC)cc4)n3)C2)cc1` (stereo not drawn) [GSK1379727], the “%Inh” value in the test with YANK3 was found to be 8%; in the test with YES, 3%; in the test on YSK1 it was 0%; in the test on YSK4 it was 36%; in the test with ZAK, 0%; with ZAP70, 0%. The “%Inh” value in the test with p38-alpha is recorded as 11%; with p38-beta, 0%; in the test on p38-delta it was 8%; in the test with p38-gamma, 45%.
For `Cl.Cl.Cl.Fc1ccc(-c2ncn(C3CCNCC3)c2-c2ccnc(Nc3ccccc3)n2)cc1` [SB-238039], the “%Inh” value was 58% and 48% in the test with YANK3 (1 µM); 22% and 26% in the test with YES (1 µM); 10% and 0% in the test on YSK1 (1 µM); 39% and 0% in the test on YSK4 (1 µM); 11% and 0% in the test with ZAK (1 µM); 12% and 14% in the test with ZAP70 (1 µM). In addition, the “%Inh” value is 100% in the test with p38-alpha; 100% in the test with p38-beta; 98.6% and 99.7% in the test with p38-delta (1 µM); 93.1% and 100% in the test with p38-gamma (1 µM).
Regarding `Fc1ccc(-c2ncn(CCCN3CCOCC3)c2-c2ccccn2)cc1` [SB-211742], the “%Inh” value was 0% in the test with YANK3; 0% in the test on YES; 0% with YSK1; 0% in the test with YSK4; 0% with ZAK; 3% in the test on ZAP70. Moreover, the “%Inh” value with p38-alpha amounted to 2%; in the test with p38-beta, 0%; with p38-delta it was 2%; in the test on p38-gamma, 23%.
Regarding `N#Cc1c(N2CCOCC2)sc(-c2ccn[nH]2)c1-c1ccc(Cl)cc1`, the “%Inh” value in the test on YANK3 is recorded as 16%; with YES, 7%; in the test on YSK1, 0%; in the test with YSK4, 28%; in the test on ZAK, 0%; with ZAP70, 0%. Further, the “%Inh” value amounted to 7% with p38-alpha, 14% in the test on p38-beta, 0% in the test with p38-delta and 6% in the test on p38-gamma.
Take `Cc1nnc(-c2ccc3ncc(-c4ccc(S(C)=O)cc4)n3c2)o1` (stereo not drawn): the “%Inh” value in the test on YANK3 is 5%; in the test with YES it was 0%; in the test on YSK1, 0%; with YSK4, 3%; with ZAK it was 0%; in the test with ZAP70, 0%. The “%Inh” value stood at 9% in the test on p38-alpha, 1% in the test with p38-beta, 7% in the test with p38-delta and 10% in the test with p38-gamma.
On to `CN(C(=O)c1ccc(-c2cc(-c3c[nH]nc3-c3ccccn3)ccn2)cc1)C1CCOCC1` [GW810083], for which the “%Inh” value was 0% in the test with YANK3; 0% in the test with YES; 0% in the test with YSK1; 0% in the test with YSK4; 18% in the test with ZAK; 13% with ZAP70. Moreover, the “%Inh” value came to 10% in the test with p38-alpha, 3% with p38-beta, 5% in the test on p38-delta and 0% in the test with p38-gamma.
Consider `COc1ccc(Nc2nccc(N3CCC(NC(=O)Nc4cccc(C(C)=O)c4)C3)n2)cc1` (stereo not drawn) [GSK1379731], for which the “%Inh” value in the test on YANK3 is reported as 0%; with YES it was 0%; in the test with YSK1, 0%; with YSK4 it was 7%; in the test on ZAK, 0%; in the test with ZAP70, 0%. In addition, the “%Inh” value in the test with p38-alpha came to 0%; in the test with p38-beta, 0%; in the test on p38-delta it was 42%; with p38-gamma it was 0%.
For `COc1ccc(S(=O)(=O)NC2CCN(c3cc(C)nc(Nc4cccc(C#N)c4)n3)CC2)cc1.O=C(O)C(F)(F)F` [GSK1653539], the “%Inh” value in the test on YANK3 worked out at 0%; with YES, 4%; in the test on YSK1, 20%; with YSK4 it was 0%; with ZAK, 0%; in the test with ZAP70 it was 0%. The “%Inh” value with p38-alpha is reported as 9%; in the test on p38-beta it was 0%; in the test with p38-delta it was 28%; in the test on p38-gamma, 0%.
Regarding `O=C(NCCCN1CCOCC1)c1cccc(Nc2nccc(Nc3ccc(Oc4ccccc4)cc3)n2)c1` [GW663929], the “%Inh” value in the test on YANK3 turned out to be 1%; with YES, 84%; with YSK1 it was 22%; in the test with YSK4 it was 26%; in the test with ZAK, 47%; in the test on ZAP70, 6%. Moreover, the “%Inh” value in the test with p38-alpha was 11%; with p38-beta, 0%; in the test with p38-delta it was 18%; in the test on p38-gamma it was 0%.
Consider `O=C(NCCNc1ccnc(Nc2ccc(F)cc2)n1)Nc1ccccc1F` [GSK1379880], for which the “%Inh” value in the test on YANK3 was determined as 0%; with YES, 9%; with YSK1, 0%; in the test with YSK4 it was 26%; with ZAK, 0%; in the test with ZAP70 it was 0%. Moreover, the “%Inh” value turned out to be 0% in the test with p38-alpha, 0% with p38-beta, 52% with p38-delta and 0% with p38-gamma.
As to `O=c1cc(N2CCOCC2)nc2n(Cc3cccc(Cl)c3Cl)c(C3CC3)nn12` [GSK2358994], the “%Inh” value is on record as 0% with YANK3; 9% in the test with YES; 0% in the test on YSK1; 0% with YSK4; 12% in the test with ZAK; 10% in the test with ZAP70. Further, the “%Inh” value is given as 0% in the test on p38-alpha, 8% in the test with p38-beta, 4% in the test on p38-delta and 23% in the test with p38-gamma.
For `O=c1cc(N2CCOCC2)nc2n(Cc3cccc4ccccc34)ccn12` [GSK2333389], the “%Inh” value is given as 38% in the test on YANK3; 2% in the test on YES; 0% in the test with YSK1; 15% with YSK4; 3% with ZAK; 0% in the test on ZAP70. For the same molecule, the “%Inh” value stood at 0% in the test with p38-alpha, 0% with p38-beta, 16% in the test with p38-delta and 0% with p38-gamma.

The values are drawn from paper PMC5540273 (PLoS ONE, 2017).
